Assay outcomes: PubChem, National Center for Advancing Translational Sciences (NCATS)
Only a selection was taken, and hits are over-represented in it overall.
Glioma ERSR ind – qHTS for Inducers of the Endoplasmic Reticulum Stress Response (ERSR) in Human Glioma: qHTS | Potency, µM, without a hit: at the highest dose activation, usual class: activators | U87-MG GRP78 promoter luciferase reporter, 16 h | AID 602332, 2012 | 420,000 tested, 0.02% active; further: series mostly up to about 76 µM; % of control where 0% means no effect; nearly all actives have a fitted effect of over 35% in size
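Stably transfected U87-MG human glioma cells carrying a GRP78-based luminescent sensor were seeded at 1000 cells/well, pin-dosed with compounds and incubated 16 h. Luciferase reagent was then added, and end-point luminescence was read after 10 min at room temperature.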
Sfp PPTase inh – qHTS Assay for Inhibitors of Bacillus subtilis Sfp phosphopantetheinyl transferase (PPTase) | 4'-phosphopantetheinyl transferase ffp (Bacillus subtilis), Q9F4F7 | Biochemical Sfp PPTase activity, qHTS | Potency, µM, for the others: largest response in the series, negative = inhibition, usual class: inhibitors | 310,000 tested, 3.5% active;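 further: the enzyme is Sfp with the accession as filed and its product quenches rhodamine fluorescence; 0% = enzyme reaction without inhibitor and -100% = no enzyme wells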
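Sfp 15 nM + cpd, 15 min RT; start w/ rhodamine-CoA 5 uM, BHQ-2-YbbR 12.5 uM (final); 50 mM Hepes pH 7.6, 10 mM MgCl2, 0.01% NP-40, 0.01% BSA; read 525/598 nm at 0 and 30 min.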
G9a inh – qHTS Assay for Inhibitors of Histone Lysine Methyltransferase G9a. Histone-lysine N-methyltransferase EHMT2 (Homo sapiens), Q96KQ7. G9a H3K9 monomethylation, AlphaScreen, 2 h. Potency, µM (doses to about 102 µM), for the others: top-dose activity, negative = inhibition, most hits filed as inhibitors. 350,000 tested, 8.8% active. AID 504332, 2011; further: on the % scale 0 is the no-effect control and ±100 the full control effect; nearly all actives have a fitted effect of over 75% in size
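Quantitative HTS format: methyltransferase activity on a biotin-tagged H3K9 peptide is measured by AlphaScreen, using a rabbit anti-monomethyl-H3K9 antibody with streptavidin donor and anti-IgG acceptor beads. Final levels are 20 nM enzyme, 500 nM peptide, 20 uM SAM; 2 h RT.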
VDR inhibitor – Inhibitors of the vitamin D receptor (VDR): qHTS; Vitamin D3 receptor (Homo sapiens), P11473; VDR-SRC2-3 peptide fluorescence polarization, 2 h; Potency, µM, without a hit: max response, negative = inhibition, actives largely listed as inhibitors; 400,000 tested, 0.93% active; further: on the % scale 0 is the no-effect control and ±100 the full control effect
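Inhibition of the VDR/SRC2-3 peptide interaction is quantified by fluorescence polarization. Compounds (23 nl, pintool) incubate with the reagents for 2 hours at ambient room temperature.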
ALOX12 inh – Primary qHTS assay for inhibitors of human arachidonate 12S-lipoxygenase (ALOX12): Round 2 | Polyunsaturated fatty acid lipoxygenase ALOX12 (Homo sapiens), P18054 | Potency, µM (highest dose often 108 µM), without a hit: at the highest dose activity change, negative = inhibition, usual class: inhibitors | purified 12hLO, xylenol orange hydroperoxide absorbance | AID 1671190, 2021 | 580,000 tested, 1.1% active; further: on the % scale 0 is the no-effect control and ±100 the full control effect
Target sequence (P18054 whole entry, looked up): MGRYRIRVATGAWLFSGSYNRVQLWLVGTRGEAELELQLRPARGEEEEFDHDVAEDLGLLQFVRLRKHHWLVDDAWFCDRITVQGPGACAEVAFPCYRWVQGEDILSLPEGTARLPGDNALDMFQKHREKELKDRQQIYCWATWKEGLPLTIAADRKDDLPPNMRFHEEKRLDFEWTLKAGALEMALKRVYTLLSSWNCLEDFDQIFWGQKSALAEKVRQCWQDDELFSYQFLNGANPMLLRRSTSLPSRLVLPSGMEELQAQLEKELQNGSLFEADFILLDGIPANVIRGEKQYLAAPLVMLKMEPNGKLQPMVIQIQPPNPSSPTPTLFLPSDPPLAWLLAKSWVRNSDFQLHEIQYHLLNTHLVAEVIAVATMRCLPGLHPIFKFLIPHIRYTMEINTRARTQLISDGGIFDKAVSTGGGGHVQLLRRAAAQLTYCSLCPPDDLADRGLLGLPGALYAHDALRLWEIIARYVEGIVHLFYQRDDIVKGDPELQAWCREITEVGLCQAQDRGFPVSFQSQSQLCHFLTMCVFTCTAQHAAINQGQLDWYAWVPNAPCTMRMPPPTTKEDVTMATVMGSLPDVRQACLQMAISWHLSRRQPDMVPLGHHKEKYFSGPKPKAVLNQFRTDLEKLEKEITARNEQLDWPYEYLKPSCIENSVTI
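Hydroperoxide product was detected by ferrous iron/xylenol orange as the 573 to 405 nm absorbance ratio. Arachidonic acid at 40 uM (final) was turned over for 30 min at room temperature by 150 nM human 12hLO, pH 7.0 Hepes buffer, after 15 min compound preincubation.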
Active calls of the source: *; u = inconclusive; x = not tested or not shown; ! = not confirmed by another sample; [ ] = dose if it differs, or a comment. The call rests on the fitted dose curve; in most records, active means well fitted curve in the direction sought with a large enough effect; inconclusive means small, poorly fitted or top-dose-only effect, or another doubt; inactive means no such curve, though single readings can be large; an effect the other way counts as inactive or inconclusive. Potency means the concentration at half of the fitted maximal effect.

SMILES	Glioma ERSR ind	Sfp PPTase inh	G9a inh	VDR inhibitor	ALOX12 inh
CCNC(=S)NNC(=S)NCc1ccccc1	-5%	56µM*	10µM*	-21%	7%
CCNC(=S)Nc1cc(-c2ccc(Cl)cc2)[nH]n1	5%	12%	1.6µM*	-13%	5.6µM*
O=C(O)/C=C/C(=O)Nc1ccc(N2CCOCC2)nc1N1CCOCC1	-5%	10µM*	8.9µM*	-27%	0%
CCOC(=O)c1[nH]c(=O)[nH]c1COC(=O)c1cc2ccccc2o1	-4%	19%	7.9µM*	-24%	0%
O=C(CCCN1C(=O)/C(=C/c2ccco2)SC1=S)Nc1cccc(C(=O)O)c1	-5%	25µM*	x	5%	u
COc1ccccc1C(=O)Oc1ccc2c(c1)O/C(=C\c1ccncc1)C2=O	-1%	6%	u	35µM*	-1%
Cc1csc(NC(=O)Cc2ccc(OCc3c(C)noc3C)cc2)n1	x	x	x	x	-3%
CCn1c(SCC(=O)N2CCN(c3ccccc3)CC2)nnc1-c1ccncc1	x	-6%	1.8µM*	x	x
COC(=O)c1cc(=O)n(-c2ccc(F)cc2)c(=Nc2ccc(F)cc2)s1	-12%	4%	40µM*	u	0%
CC1=NN(c2ccc(Br)cc2)C(=O)/C1=C/c1cccs1	7%	-4%	7.1µM*	u	182%
CN(CC(=O)Nc1ccccc1Br)CC(=O)Nc1ccccc1C(F)(F)F	-4%	2%	36%	13%	0%
CC(=O)Nc1ccc(S(=O)(=O)N[C@H]2CO[C@H]3[C@@H]2OC[C@@H]3Nc2nccc(-c3cccs3)n2)cc1	x	x	x	x	25%
O=C1CCN(Cc2ccncc2)CCCC(C(=O)Nc2ccccc2CCc2ccncc2)CCN1 (stereo unspecified)	x	x	x	x	59%
N#CC1=C(N)NC(SCC(=O)c2ccc(Cl)cc2)=C(C#N)C12CCCC2	-3%	50µM*	u	1%	u
Cc1ccc(O)c(NC2=C(Cl)C(=O)N(Cc3ccccc3)C2=O)c1	0%	7.1µM*	6.3µM*	u	5.6µM*
COc1ccc(C(O)c2nccn2Cc2ccccc2)c(OC)c1 (stereo unspecified)	x	x	x	x	8%
CCOc1ccccc1CN1CCC2(CCN(Cc3ccc(F)cc3)CC2)Oc2ccccc21	x	x	x	x	32µM*
CN(C)/C=C1\C(=O)Nc2ccccc21	0%	10%	u	-3%	3%
CCCc1cc(=O)oc2cc(OCC(=O)OC(C)(C)C)ccc12	x	x	x	x	-15%
O=[N+]([O-])c1cccc(C2NCC(c3ccccc3Cl)c3c2[nH]c2ccccc32)c1 (stereo unspecified)	-5%	1%	40µM*	-8%	-25%
Cc1ccc2[nH]c(=O)c(CCC(=O)N3CCCCC3)cc2c1	x	x	x	x	31%
CCc1ccc(C(=O)c2cnc3ccc(OC)cc3c2N2CCOCC2)cc1	x	x	x	x	28µM*
CC(C)CCC(CCNC(C)c1cccs1)C1CCOC(C)(C)C1 (stereo unspecified)	x	x	x	x	1.8µM*
N#Cc1ccc(C(=O)NC2CCCc3ccccc32)cc1 (stereo unspecified)	-1%	2%	50µM*	5%	2%
COc1ccc(-n2c(CNC(=O)COc3ccccc3)n[nH]c2=S)cc1	-5%	6%	u	0%	-2%
SMILES	Glioma ERSR ind	Sfp PPTase inh	G9a inh	VDR inhibitor	ALOX12 inh
Cc1ccc(NC(=O)CS(=O)CC(=O)NCCCN(C)c2ccccc2)cc1 (stereo unspecified)	-5%	-18%	40µM*	7%	3%
COc1ccccc1N1CCN(c2nc(C)c3c(n2)CC(C)(C)CC3=O)CC1	x	x	x	x	2%
CCN(CC)c1ccc(C(=O)NC(=S)N2CCN(Cc3ccc4c(c3)OCO4)CC2)cc1	1%	3%	40µM*	16%	u
O=c1n(Cc2ccc(F)c(F)c2)nc(C2CCNCC2)n1Cc1ccccc1	x	x	x	x	9%
CCC(C)c1ccccc1NC(=O)c1cc(C)nc2ccccc12 (stereo unspecified)	x	x	x	x	1%
O=C(CN1CCCCCCC1)Nc1ccc(Cl)cc1Cl	-1%	11%	121%	8%	u
COc1cc(C#N)cc(Cl)c1O	x	x	x	x	-10%
CCN(CC)c1ccc(NC(=O)CCn2ccn3nc4c(c3c2=O)CCCC4)c(C)c1	x	x	x	x	-26%
O=[N+]([O-])c1cccc(Cl)c1CSc1ccccn1	2%	-13%	45µM*	-11%	u
O=C(NCCCc1ccccn1)c1ccc2nc(-c3ccc(F)cc3)cn2c1	x	x	x	x	11%
O=C(NC(=S)Nc1ccc(Oc2ccccc2)cc1)c1ccc(Cl)cc1	0%	-1%	u	10%	u
COc1cccc(-c2nn(-c3ccccc3)cc2CN(C)Cc2c(C)nc3ccccn23)c1	6%	56µM*	u	15%	-5%
CCCNc1nc(N(C)C)nc(-n2cnc(SCC(=O)OCC)n2)n1	x	x	x	x	-2%
C=CCNc1c2c(nc3ncnn13)CC(C)CC2 (stereo unspecified)	1%	8%	-4%	-16%	-5%
CC(Oc1ccccc1F)C(=O)Nc1ccc(-c2nc3ccccc3s2)cc1 (stereo unspecified)	-2%	x	-23%[59 µM]	7%	-2%
CN(C)c1ncc(C(=O)O)cn1	2%	17%	4%[59 µM]	16%	0%
COC(=O)c1ccc(C(=O)NCCc2ccccc2)cc1	x	x	x	x	11%
CCc1nnc(NS(=O)(=O)c2ccc(NC(=S)NC(=O)/C=C/c3ccc([N+](=O)[O-])cc3)cc2)s1	-2%	7%	35µM*	6%	u
COc1ccccc1C(=O)N1CCC2(CC1)OC(=O)N(Cc1ccccc1C#N)C2(C)c1ccccc1 (stereo unspecified)	x	x	x	x	17%
Cc1ccc(CNC(=O)c2nccnc2C(=O)O)cc1	-1%	-2%	50µM*	7%	u
COc1ccccc1NC(=O)Cc1csc(NC(=S)Nc2ccc(C)cc2)n1	0%	u	-14%	-2%	10µM*
CC1(OC(=O)C2CCCC2)C(=O)C=C2C=C(c3ccsc3)OC=C2C1=O (stereo unspecified)	-5%	-20%	u	u	7.9µM*
CC1=C(C(=O)Nc2ccccc2)C(c2ccco2)C(C#N)=C(SCc2ccccc2)N1 (stereo unspecified)	x	4%	u	x	x
CCCCn1c(=O)c2c(nc(-n3nc(C)c(C)c3C)n2Cc2ccc(F)cc2)n(C)c1=O	x	x	x	x	-1%
Nc1nc(-c2cccs2)c(NC(=O)c2ccccc2)s1	-2%	-29%	7.9µM*	-87%	u
CCOC(=O)c1c(C)[nH]c(C2=NNC(=Nc3ccccc3)SC2)c1C	3%	40µM*	45µM*	u	-21%
CCC(C)NCCCCOc1cc(C)cc(C(C)C)c1 (stereo unspecified)	-5%	-39%	11µM*	-6%	u
O=C(c1ccccc1)n1nc(NCc2cccs2)nc1NCc1cccs1	x	x	x	x	40%
CCN1C(=NCCN2CCOCC2)N[C@@H](c2ccccc2)C(C(=O)OC)=C1C	-4%	-4%	50µM*!	-6%	-26%
